Our source for the outcome and AC50 values is PubChem BioAssay (EPA / NIEHS).

The structures appear in SMILES notation. Inconclusive results are not listed. Active and inactive are the calls of the source. How the source made its calls: active means hit-call score of the fitted dose curve at least 0.9, where 1 is the maximum; inconclusive means response in the unintended direction; inactive means score below 0.9.

Assay [1] has as its target human Dopamine Receptor D4.4 (DRD4.4), DRD4 (gene 1815) (UniProt P21917). As to the kind of experiment: NVS_GPCR_hDRD4.4: NovaScreen (NVS) G Protein-Coupled Receptor Assay for human Dopamine Receptor D4.4 (DRD4.4) (AID 2283264). The procedure: (§1) NVS_GPCR_hDRD4.4 is a biochemical, single-readout assay that uses extracted gene-proteins from CHO in a cell-free assay. Measurements were taken 1 hour after chemical dosing in a 96-well plate.NVS_GPCR_hDRD4.4 is one of one assay component(s) measured or calculated from the NVS_GPCR_hDRD4.4 assay. It is designed to make measurements of radioligand binding, a form of binding reporter, as detected with scintillation counting signals by Filter-based radiodetection technology.Data from the assay component NVS_GPCR_hDRD4.4 was analyzed into 1 assay endpoint. This assay endpoint, NVS_GPCR_hDRD4.4, was analyzed in the positive analysis fitting direction relative to DMSO as the negative control and baseline of activity. […] Furthermore, this assay endpoint can be referred to as a primary readout, because the performed assay has only produced 1 assay endpoint. […]
(§2) Binding assays used specific radioligands (tritiated, iodinated) with non-radioactive competitive displacement ligands in agonist or antagonist protocols (as indicated) and various reference compounds and inhibitors to titrate specific binding to receptors and transporters. Most enzyme assays (CYPs, kinases, phosphatases, proteases, HDACs) used recombinant protein and specific substrates (fluorescence mostly, some colorimetric and radioactive) and inhibitors, followed by a biochemical separation of substrate and product. […]

Assay [2] addresses human Dopamine Receptor D2 (DRD2), DRD2 (gene 1813) (UniProt P14416). As to the kind of experiment: NVS_GPCR_hDRD2s: NovaScreen (NVS) G Protein-Coupled Receptor Assay for human Dopamine Receptor D2 (DRD2) (AID 2283266). Summed up:
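Test compound (25 uM, duplicate in the primary screen; concentration series at follow-up) competed with radioligand for human DRD2 in CHO-derived membrane protein. Filter-based scintillation counting was done 1.5 hours after dosing, with loss of signal analysed against DMSO.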

The target in assay [3] is human Muscarinic, M4 Receptor, CHRM4 (gene 1132) (UniProt P08173). As to the kind of experiment: NVS_GPCR_hM4: NovaScreen (NVS) G Protein-Coupled Receptor Assay for human Muscarinic, M4 Receptor (AID 2283274). Summed up:
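Filter-based scintillation counting of radioligand bound to CHO-expressed human M4 preparations after 1 h; loss of signal fitted versus DMSO. Initial duplicate testing at 25 uM, concentration-response follow-up for actives.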

For assay [4], the target named is Muscarinic acetylcholine receptor M5 (Homo sapiens) (UniProt P08912). Briefly: NVS_GPCR_hM5: NovaScreen (NVS) G Protein-Coupled Receptor Assay for human Muscarinic, M5 Receptor (AID 2283275). Summed up: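 Chemicals passing a primary duplicate screen at 25 uM were run as singleton concentration series, maximum 50 uM. Displacement of a specific radioligand from CHO-extracted receptor was read by filter scintillation after 1 h, relative to DMSO.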
Sequence of Muscarinic acetylcholine receptor M5 (Homo sapiens) (P08912 whole entry, looked up): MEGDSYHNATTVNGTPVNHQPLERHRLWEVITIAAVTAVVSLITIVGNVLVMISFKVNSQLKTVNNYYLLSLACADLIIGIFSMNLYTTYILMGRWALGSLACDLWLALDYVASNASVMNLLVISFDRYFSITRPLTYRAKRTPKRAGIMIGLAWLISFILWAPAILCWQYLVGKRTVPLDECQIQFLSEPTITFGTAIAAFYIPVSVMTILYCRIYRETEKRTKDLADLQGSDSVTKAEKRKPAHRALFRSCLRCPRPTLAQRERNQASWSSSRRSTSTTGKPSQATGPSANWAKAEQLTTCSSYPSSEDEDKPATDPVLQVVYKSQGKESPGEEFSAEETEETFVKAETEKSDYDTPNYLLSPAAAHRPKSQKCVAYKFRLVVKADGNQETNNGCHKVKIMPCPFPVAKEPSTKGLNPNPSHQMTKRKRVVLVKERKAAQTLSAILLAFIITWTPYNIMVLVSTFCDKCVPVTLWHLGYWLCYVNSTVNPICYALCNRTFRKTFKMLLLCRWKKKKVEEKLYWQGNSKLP

Assay [5] has as its target Neuropeptide Y receptor type 2 (Homo sapiens) (UniProt P49146). As to the kind of experiment: NVS_GPCR_hNPY2: NovaScreen (NVS) G Protein-Coupled Receptor Assay for human Neuropeptide Receptor Y2 (NPY2) (AID 2283277). Summed up: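 Chemicals were first tested in duplicate at 25 uM, then actives in singleton concentration series to 50 uM. Tracer binding to SK-N-MC-derived protein measured cell-free after 1 h via filter scintillation; signal loss relative to DMSO.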

The target of assay [6] is human Leukotriene B4 Receptor 1 (LTB4-BLT1), LTB4R (gene 1241) (UniProt Q15722). As to the kind of experiment: NVS_GPCR_hLTB4_BLT1: NovaScreen (NVS) G Protein-Coupled Receptor Assay for human Leukotriene B4 Receptor 1 (LTB4-BLT1) (AID 2283271). Summed up: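 Cell-free human neutrophil receptor preparation, 1 h exposure, radioligand binding read by filter scintillation counting. Single 25 uM duplicate screen, then concentration series topping at 50 uM; binding loss scored against DMSO baseline.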
Sequence of human Leukotriene B4 Receptor 1 (LTB4-BLT1), LTB4R (gene 1241) (Q15722 whole entry, looked up): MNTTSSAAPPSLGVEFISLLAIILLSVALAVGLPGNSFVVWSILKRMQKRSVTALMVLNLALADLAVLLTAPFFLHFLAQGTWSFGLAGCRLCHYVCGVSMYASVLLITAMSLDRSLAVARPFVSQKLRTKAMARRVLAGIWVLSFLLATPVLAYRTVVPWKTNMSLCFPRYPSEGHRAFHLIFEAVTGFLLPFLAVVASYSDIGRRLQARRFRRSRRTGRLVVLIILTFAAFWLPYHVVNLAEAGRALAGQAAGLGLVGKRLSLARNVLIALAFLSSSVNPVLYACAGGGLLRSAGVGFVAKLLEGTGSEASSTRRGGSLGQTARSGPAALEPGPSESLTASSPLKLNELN

Assay [7] has as its target human Neuropeptide Receptor Y1 (NPY1), NPY1R (gene 4886) (UniProt P25929). Briefly: NVS_GPCR_hNPY1: NovaScreen (NVS) G Protein-Coupled Receptor Assay for human Neuropeptide Receptor Y1 (NPY1) (AID 2283276). The protocol: as §1, with “NVS_GPCR_hNPY1” for “NVS_GPCR_hDRD4.4”, “SK-N-MC” for “CHO”, “plate.NVS_GPCR_hNPY1” for “plate.NVS_GPCR_hDRD4.4”, “NVS_GPCR_hNPY1,” for “NVS_GPCR_hDRD4.4,”
as §2

Sequence of human Dopamine Receptor D2 (DRD2), DRD2 (gene 1813) (P14416 whole entry, looked up): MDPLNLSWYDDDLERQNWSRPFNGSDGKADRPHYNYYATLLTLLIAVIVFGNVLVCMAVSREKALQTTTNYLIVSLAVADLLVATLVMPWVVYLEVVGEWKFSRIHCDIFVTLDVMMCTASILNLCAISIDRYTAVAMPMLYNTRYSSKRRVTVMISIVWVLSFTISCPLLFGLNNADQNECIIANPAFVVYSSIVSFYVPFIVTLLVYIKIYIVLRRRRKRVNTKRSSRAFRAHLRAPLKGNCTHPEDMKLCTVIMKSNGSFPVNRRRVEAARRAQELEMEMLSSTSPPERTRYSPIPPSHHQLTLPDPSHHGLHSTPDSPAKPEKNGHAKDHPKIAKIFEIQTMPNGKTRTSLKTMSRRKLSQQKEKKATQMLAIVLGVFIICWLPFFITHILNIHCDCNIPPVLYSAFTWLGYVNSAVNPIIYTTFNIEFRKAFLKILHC
Sequence of human Muscarinic, M4 Receptor, CHRM4 (gene 1132) (P08173 whole entry, looked up): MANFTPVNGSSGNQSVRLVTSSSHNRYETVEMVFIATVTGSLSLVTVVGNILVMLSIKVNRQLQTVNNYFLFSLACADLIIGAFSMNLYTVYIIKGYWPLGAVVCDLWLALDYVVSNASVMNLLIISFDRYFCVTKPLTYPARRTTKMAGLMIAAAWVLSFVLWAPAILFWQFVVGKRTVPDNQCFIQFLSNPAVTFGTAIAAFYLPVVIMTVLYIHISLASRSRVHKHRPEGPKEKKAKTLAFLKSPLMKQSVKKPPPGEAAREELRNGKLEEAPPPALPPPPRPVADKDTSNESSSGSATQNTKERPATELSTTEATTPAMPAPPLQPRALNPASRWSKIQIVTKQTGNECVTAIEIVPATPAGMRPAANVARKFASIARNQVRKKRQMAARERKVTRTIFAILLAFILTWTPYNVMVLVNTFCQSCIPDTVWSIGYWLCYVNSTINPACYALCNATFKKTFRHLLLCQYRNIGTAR
Sequence of human Dopamine Receptor D4.4 (DRD4.4), DRD4 (gene 1815) (P21917 whole entry, looked up): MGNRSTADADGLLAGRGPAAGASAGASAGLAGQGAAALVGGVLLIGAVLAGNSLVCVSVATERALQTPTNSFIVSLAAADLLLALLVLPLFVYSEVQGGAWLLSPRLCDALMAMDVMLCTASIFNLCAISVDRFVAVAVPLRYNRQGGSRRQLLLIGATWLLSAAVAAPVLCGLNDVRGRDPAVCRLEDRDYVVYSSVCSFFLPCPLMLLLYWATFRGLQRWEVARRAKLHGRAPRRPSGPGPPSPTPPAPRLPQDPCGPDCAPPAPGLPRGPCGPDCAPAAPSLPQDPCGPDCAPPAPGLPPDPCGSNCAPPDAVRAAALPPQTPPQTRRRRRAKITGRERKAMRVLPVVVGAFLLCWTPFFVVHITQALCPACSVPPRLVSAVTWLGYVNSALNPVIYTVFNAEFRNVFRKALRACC
Sequence of human Neuropeptide Receptor Y1 (NPY1), NPY1R (gene 4886) (P25929 whole entry, looked up): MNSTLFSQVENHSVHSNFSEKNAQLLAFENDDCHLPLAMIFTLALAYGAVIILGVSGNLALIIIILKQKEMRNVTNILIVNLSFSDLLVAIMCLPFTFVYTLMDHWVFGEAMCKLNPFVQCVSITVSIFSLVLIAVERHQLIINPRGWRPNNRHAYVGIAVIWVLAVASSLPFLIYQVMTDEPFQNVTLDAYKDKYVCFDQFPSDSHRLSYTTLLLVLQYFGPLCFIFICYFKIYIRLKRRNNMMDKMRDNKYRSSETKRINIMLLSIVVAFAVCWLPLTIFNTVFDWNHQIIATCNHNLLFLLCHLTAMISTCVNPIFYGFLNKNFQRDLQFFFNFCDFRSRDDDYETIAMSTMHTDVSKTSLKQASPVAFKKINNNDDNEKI
Sequence of Neuropeptide Y receptor type 2 (Homo sapiens) (P49146 whole entry, looked up): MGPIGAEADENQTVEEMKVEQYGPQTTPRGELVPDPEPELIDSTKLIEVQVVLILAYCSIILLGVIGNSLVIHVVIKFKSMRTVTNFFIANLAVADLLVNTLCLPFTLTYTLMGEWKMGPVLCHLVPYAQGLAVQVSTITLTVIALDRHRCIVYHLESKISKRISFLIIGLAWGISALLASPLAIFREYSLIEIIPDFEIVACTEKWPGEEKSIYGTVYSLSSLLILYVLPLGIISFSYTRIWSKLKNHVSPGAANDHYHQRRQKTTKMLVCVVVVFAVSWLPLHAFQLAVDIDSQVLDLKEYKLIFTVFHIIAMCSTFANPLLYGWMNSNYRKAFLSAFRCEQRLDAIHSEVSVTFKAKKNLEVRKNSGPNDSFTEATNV

As usually defined, the AC50 is the concentration at which the activity in the assay is half-maximal. `CC/C(=C(\c1ccccc1)c1ccc(OCCN(C)C)cc1)c1ccccc1`: the molecule was classed as inactive in assay [1] and in assay [2]. Further, the AC50 was 10.1 µM (active) in assay [3], 7.13 µM (active) in assay [4] and 11.9 µM (active) in assay [5].
Regarding `O=C(c1ccc(OCCN2CCCCC2)cc1)c1c(-c2ccc(O)cc2)sc2cc(O)ccc12`, the AC50 in assay [2] is 1.07 µM (active); in assay [3], 4.93 µM (active); in assay [4] it was 3.7 µM (active); in assay [7], 7.83 µM (active). Further, in assay [6], the molecule was called inactive.
